Bioassay records deposited in PubChem by The Scripps Research Institute Molecular Screening Center.
GPR151 activ = activates the human receptor GPR151 | Q8TDV0 | PathHunter beta-arrestin GPR151 cells, luminescence | activation, % at 11.2 µM | 1% of 650,000 active; in the data active means activation above about 4.9%
MITF primary = inhibitors of human MITF; AlphaScreen MITF homodimerization, bead proximity signal; inhibition, % at 2.6 µM; 0.91% of 650,000 active; AID 1259374; in the data active means inhibition above about 50%
FBW7 act = activators of human E3 ligase FBW7 | AlphaScreen FBW7–phospho-cyclin E peptide binding, activator screen | normalized activity (activation), % at 26.1 µM | 0.13% of 650,000 active | AID 1259310; in the data active means normalized activity above about 1.9%;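 further: purified mutant Fbw7 with reduced substrate affinity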
Target sequence (Q969H0 whole entry, looked up): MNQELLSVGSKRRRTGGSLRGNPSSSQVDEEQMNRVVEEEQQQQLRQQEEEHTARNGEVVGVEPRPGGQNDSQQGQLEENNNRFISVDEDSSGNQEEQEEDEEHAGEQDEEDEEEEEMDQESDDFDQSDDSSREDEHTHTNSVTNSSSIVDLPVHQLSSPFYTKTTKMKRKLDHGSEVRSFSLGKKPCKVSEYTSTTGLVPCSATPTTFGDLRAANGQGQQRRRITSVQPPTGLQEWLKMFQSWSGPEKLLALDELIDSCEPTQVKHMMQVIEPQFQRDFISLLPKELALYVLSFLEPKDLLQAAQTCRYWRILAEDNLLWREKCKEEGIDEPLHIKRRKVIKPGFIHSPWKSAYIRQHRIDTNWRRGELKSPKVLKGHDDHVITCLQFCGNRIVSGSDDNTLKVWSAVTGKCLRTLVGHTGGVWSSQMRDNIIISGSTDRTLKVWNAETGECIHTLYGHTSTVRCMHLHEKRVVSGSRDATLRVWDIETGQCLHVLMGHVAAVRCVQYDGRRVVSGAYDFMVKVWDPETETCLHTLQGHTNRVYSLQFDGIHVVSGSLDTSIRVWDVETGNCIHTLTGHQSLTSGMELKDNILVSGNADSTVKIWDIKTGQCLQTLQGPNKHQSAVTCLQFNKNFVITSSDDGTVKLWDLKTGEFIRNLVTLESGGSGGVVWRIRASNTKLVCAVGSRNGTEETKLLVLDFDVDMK
TEAD-YAP block = TEAD-YAP interaction inhibition | HEK-TIYL cells, TEAD-Gal4/YAP UAS-luciferase luminescence | AID 1259422 | 1.4% of 640,000 active | inhibition, % at 9.12 µM; in the data active means inhibition above about 32%
MITF inh conf = human MITF inhibition, confirmation; shares compounds with MITF primary; AlphaScreen MITF homodimerization, biotin/His-MITF beads; inhibition, % at 2.6 µM; 16% of 4,700 active; AID 1259372;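 active means inhibition above a cutoff derived from the DMSO control wells, cut at about 28% in these data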;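 further: inhibitors lower the bead chemiluminescence by keeping MITF from dimerizing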
AlphaScreen DR = counter-screen: compounds optically interfering with AlphaScreen. shares compounds with MITF primary. AlphaScreen optical interference counterscreen, cell-free. IC50, µM. 6% of 480 active; call rule not given here
AlphaScreen intf2 = optically interferes with AlphaScreen signal; shares compounds with MITF primary; LysRS AlphaScreen counterscreen, signal interference, triplicate; inhibition, % at 2.6 µM; 7.6% of 4,700 active; AID 1259376;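 active means inhibition above a cutoff derived from the DMSO control wells, cut at about 30% in these data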
A number is an active result; - = inactive; . = no result given. Compounds with a hit are over-represented: about 3.5% of the library has one in this group of screens.

SMILES	GPR151 activ	MITF primary	FBW7 act	TEAD-YAP block	MITF inh conf	AlphaScreen intf2	others
Cc1n[nH]c(=O)nc1SCC(=O)Nc1ccc(Br)cc1	-	-	-	-	.	.
CC1CCN(CC(=O)Nc2ccc(N3CCCCCC3)cc2)CC1	-	52	-	-	-	33
CCCCOc1ccc(-c2nc(C=Nc3cccc(Cl)c3C)c(O)o2)cc1	-	-	-	-	.	.
O=C(Nc1ccc(N2CCOCC2)cc1)c1ccc2nc(-c3cccs3)sc2c1	-	54.8	-	-	56.5	-	AlphaScreen DR=-
COc1ccc(Nc2oc(C)cc(=O)c2C(C)=O)c(OC)c1	-	-	-	-	.	.
Cc1ccc(-c2ncn(-c3ccc(Nc4ncc5ccc(-c6cnn(C)c6)cc5n4)cc3)n2)cn1	-	-	-	-	.	.
COc1ccc2c(c1)C(C)CC(C)(C)N2C(=O)CNCc1cccc(F)c1 (stereo not given)	-	-	-	-	.	.
Cc1nn(-c2ccccn2)c2c1C(=O)/C(=C\Nc1ccccc1Cl)CC2	-	-	-	-	.	.
CC1(C)CC(=O)C(/C=N/Nc2n[nH]c(=O)[nH]c2=O)=C(O)C1	-	94.8	-	-	34.1	97.6
CCc1nc2ccccc2c(NC(=O)CN2CCN(CCO)CC2)c1C	-	69	-	-	-	-
O=C(Nc1ccccc1O)c1ccc(N2C(=O)C3C4C=CC(C4)C3C2=O)cc1 (stereo not given)	-	-	-	-	.	.
COc1ccc(CCNC(=S)NNC(=O)Cc2ccc([N+](=O)[O-])cc2)cc1OC	-	-	-	-	.	.
CN(CCc1ccccc1)C1CCCN(C(=O)c2ccc[n+]([O-])c2)C1 (stereo not given)	-	-	-	-	.	.
COC(=O)c1ccc(S(=O)(=O)C(F)(F)F)cc1N	-	-	-	-	.	.
O=C1CSC(=Nc2cccc(Br)c2)N1	-	53	-	-	-	-
O=C(CN1CCN(Cc2nc(-c3ccco3)cs2)CC1)NCCc1ccccc1	-	76	-	-	-	-
Clc1cccc(-n2cc(-c3ccccc3)c3c(N4CCN(c5ccccc5Cl)CC4)ncnc32)c1	-	-	-	-	.	.
CC(C)(C)C(=O)CN1C(=O)COc2ccccc21	-	67	-	-	-	-
COCCn1nnnc1C(c1cc2cccc(C)c2[nH]c1=O)N1CCCCCC1 (stereo not given)	-	-	-	-	.	.
CCC(C)NCCOCCOc1ccc(OC)cc1 (stereo not given)	-	84	-	-	-	-
CC1CCCN(C2=NC(=O)/C(=C/c3ccc(F)cc3)S2)C1 (stereo not given)	-	-	-	-	.	.
C=CCc1cc(OC)ccc1OCCN(C)C	-	63	-	-	-	-
Cc1[nH]c(=O)[nH]c1C(=O)CCCCC(=O)OCC(=O)c1ccc(Br)cc1	-	114	-	-	112	93
CCOC(=O)N(CC#N)c1ccc(C)cc1	-	-	-	-	.	.
Cc1cccc(C(C)(C)C)c1OCCCN1CCN(C)CC1	-	67.9	-	-	-	-
SMILES	GPR151 activ	MITF primary	FBW7 act	TEAD-YAP block	MITF inh conf	AlphaScreen intf2	others
CCOC(=O)C1=C(N)OC2=C(C(=O)CCC2)C1c1ccc(Cl)cc1 (stereo not given)	-	89	-	-	-	-
CC1=CC(C)(C)N(S(=O)(=O)c2ccc(Cl)cc2)c2c(C)cc(C)cc21	-	-	-	-	.	.
CC(=O)C1C(=O)C(Cl)C(C)(C)C(Cl)C1=O (stereo not given)	-	-	-	-	.	.
Cc1ccc(OCCN(C)C)c([N+](=O)[O-])c1	-	51	-	-	-	-
CCN1CCN(CC(=O)NCc2ccccc2OC)CC1	-	99	-	-	-	-
COc1cc(OC)c(OC)cc1CN1CCN(Cc2ccc(C)cc2C)CC1	-	70.0	-	-	-	-
Nc1ccc(S(=O)(=O)NC2CCS(=O)(=O)C2)cc1 (stereo not given)	-	-	-	-	.	.
O=C(O)/C=C/C(=O)Nc1ccc(Sc2ccc([N+](=O)[O-])cc2)cc1	-	-	-	-	.	.
Cc1cc(C)c(OCCN2CCOCC2)c(Cl)c1	-	53.8	-	-	-	-
COc1cccc(/C=C2\C(=O)N(c3ccc(S(N)(=O)=O)cc3)N=C2C)c1	-	-	-	-	.	.
NS(=O)(=O)c1ccc(N=Cc2cc([N+](=O)[O-])ccc2O)cc1	-	-	-	-	.	.
NC(=O)c1ccc2nc(-c3cccs3)sc2c1	-	72.5	-	33.3	60.0	-	AlphaScreen DR=-
O=CN1CCN(Cc2coc3c(Cl)cc(Cl)cc3c2=O)CC1	-	-	-	-	.	.
O=S(=O)(Cc1ccc(F)cc1)NCC(c1ccsc1)N1CCOCC1 (stereo not given)	-	78	-	-	-	-
CC1Cc2ccccc2N1C(=O)CN1CCCN(CC(=O)N2c3ccccc3CC2C)CC1 (stereo not given)	-	62	-	-	-	-
Cc1cccc(N2C(=O)C(=O)/C(=C(/O)c3ccc(Cl)cc3)C2c2ccc(Br)cc2)c1 (stereo not given)	-	-	-	-	.	.
CC(C)N(C(=O)Cn1c(SCC(=O)N2CCCCCC2)nc2ccccc21)C(C)C	-	-	-	-	.	.
Cc1ccc(/C=N/NC(=O)c2nc3nc(C)cc(C)n3n2)cc1	-	-	-	-	.	.
FC(F)(F)c1cccc(N2CCN(Cc3cccnc3)CC2)c1	-	-	-	-	.	.
CCOc1ccc(/C=N/NC(=O)c2ccc(F)cc2)cc1	-	-	-	-	.	.
COc1ccc(-c2nccc(NCCCN3CCCC3=O)n2)cn1	-	-	-	-	.	.
CCC(C)(C)C1CCc2nc(N)c(C#N)c(-c3ccc(OC)cc3)c2C1 (stereo not given)	-	-	-	-	.	.
COCCn1c2c(c(=O)[nH]c1=O)C(c1ccccc1)C1=C(N2)c2ccccc2C1=O (stereo not given)	-	-	-	-	.	.
CC(=O)Nc1ccc(-c2ccncc2-c2ccc(S(N)(=O)=O)cc2)cc1	-	55	-	-	47	38
O=C(c1ccccc1)N1CCN(C2CS(=O)(=O)CC2O)CC1 (stereo not given)	-	80.8	-	-	-	-
SMILES	GPR151 activ	MITF primary	FBW7 act	TEAD-YAP block	MITF inh conf	AlphaScreen intf2	others
CCN1C(=O)/C(=N\N2C(=O)CSC2=S)c2ccccc21	-	-	-	-	.	.
COc1ccc(Cl)cc1NS(=O)(=O)c1ccc(OC)c(OC)c1	-	-	-	-	.	.
C=CCNCCOCCOc1ccc(C(C)C)c(C)c1	-	51.9	-	-	-	-
O=C(C1COc2ccccc2O1)N1CCC(Nc2ccc3[nH]ncc3c2)CC1 (stereo not given)	-	-	-	-	.	.
COc1ccc(Br)cc1CN1CCN(C(=O)c2cccs2)CC1	-	64.0	-	-	-	-
CC(=O)NC(c1ccc(C(C)C)cc1)c1cc([N+](=O)[O-])c2cccnc2c1O (stereo not given)	-	-	-	-	.	.
Cc1ccccc1OCCOCCN1CCN(C)CC1	-	73.2	-	-	-	-
O=C(COc1ccc(Br)cc1)Nc1ccc2oc(=O)ccc2c1	-	-	-	-	.	.
CCN1C(=O)/C(=C\c2ccc(N(C)C)cc2)C(C(=O)OC)=C1C	-	-	-	-	.	.
